Molecules are shown by their SMILES. In all, about 71,000 compounds went through this assay and about 180 (0.25%) were called active. Entries that show only a call come without a potency. Many of the other results were omitted from the sample, so actives are more common in it than they were. A number with no mark means an inactive call. Calls follow the shape of the dose curve; as a rule, active = well fitted curve in the direction sought with a large enough effect; inconclusive = small, poorly fitted or top-dose-only effect; inactive = flat fitted curve, though single readings scatter.

The assay relates to DNA polymerase III holoenzyme (E. coli). Kind of assay: qHTS Assay for Inhibitors of DNA Polymerase III Holoenzyme System. Conditions: reconstituted DNA polymerase III holoenzyme replication, biochemical; series mostly up to 57.1 µM. Here is the method: NIH Molecular Libraries Screening Centers Network [MLSCN]
NIH Chemical Genomics Center [NCGC]
Assay Provider: Charles McHenry, University of Colorado
E. coli DNA polymerase III holoenzyme complex was assayed for DNA production by fluorescent detection of the double-stranded DNA product with PicoGreen dye. The holoenzyme complex was reconstituted from the following purified protein components: DNA Polymerase III, beta subunit processivity factor, SSB single-stranded DNA binding protein, and Primase. Single-stranded, circular M13Gori was used as a substrate with dNTPs and NTPs also supplied to the substrate reagent. Compounds from the NCGC collection were incubated with the holoenzyme mixture for 15 min at room temperature to allow binding to occur, and then the reaction was started by the addition of substrate. After 30 min incubation at room temperature, PicoGreen solution containing EDTA was added to stop the reaction and to visualize the double-stranded DNA produced. Reaction progress was measured in a ViewLux CCD imager in fluorescence intensity mode by using 480 nm excitation and 540 nm emission filter set.
NCGC Assay Protocol Summary:
Buffer. 50 mM Hepes-KOH, pH 7.5, 5 % Glycerol, 0.02% NP40, 30 mM potassium;
glutamate, 1.5 mM Magnesium Acetate, 16 uM TCEP.
Buffer in columns 3 and 4 as negative control (no enzyme).
Substrate solution: 5 uM each dATP, dGTP, dCTP and TTP, 50 uM each GTP, CTP, UTP and 200 uM ATP, 1.4 nM M13gori (final concentrations).
Enzyme: 154 nM SSB, 2 nM Primase, 1 nM Beta, 0.35 nM Pol III (final concentrations).
PicoGreen/EDTA: 10 mM Tris-HCl, 10 mM EDTA, 5 uM PicoGreen (final concentrations).
Control titration: ChemBridge 5805060 (from 10 mM, then 1:2, in duplicate) was pin-transferred to upper half of column 2.
Three uL of holoenzyme mixture were dispensed to 1536-well Greiner black solid bottom plates. Compounds and controls (23 nL) were transferred via Kalypsys PinTool. The plates were incubated for 15 min at room temperature, and then 1 uL of substrate solution was added to start the reaction. After room temperature incubation for 35 minutes, 1 uL of PicoGreen solution was added to each well and the plates were read 480 nm excitation and 540 nm emission using ViewLux (Perkin-Elmer) High-throughput CCD imager and fluorescence protocol settings.
Keywords: NIH Roadmap, MLSCN, MLI, MLSMR, qHTS, NCGC, DNA Polymerase III, DNAPol3, DNAPoly3, DNA replication targets
For orientation: Quantitative high-throughput screening tests each substance at several concentrations.
Regarding `Clc1ccc(C=Nc2ccc3c(c2)Cc2ccccc2-3)c(Cl)c1`, the activity change, negative = inhibition is -10.3% [at 11.4 µM].

Consider `CCOc1ccc(NC(=O)CCC(=O)n2nc(C)cc2C)cc1`, for which the activity change, negative = inhibition result was “inactive”.

With `c1ccc2c(Nc3ccncc3)nc(-c3ccoc3)nc2c1`, the activity change, negative = inhibition entry is “inactive”.

`CCN(CC(=O)NCc1cccs1)c1nnnn1-c1ccccc1`: the activity change, negative = inhibition entry was “inactive”.

For the molecule `CC(=O)O[C@]1(C(C)=O)CC[C@@H]2[C@@H]3C=C(C)C4=CC(=O)CC[C@@]4(C)[C@H]3CC[C@]21C`, the activity change, negative = inhibition entry was “inactive”.

As to `O=C(Nc1c(-c2ccccc2)nc2c(Br)cc(Br)cn12)c1ccco1`, the activity change, negative = inhibition result is “inactive”.

With `COc1ccc(CNc2ncnc3ccc(-c4cccnc4)cc23)c(OC)c1`, the activity change, negative = inhibition entry is “inactive”.

`CC(C)Cc1ccc(S(=O)(=O)N2CCN(C(=O)c3ccco3)CC2)cc1`: the activity change, negative = inhibition result was “inactive”.

Consider `COc1ccc(S(=O)(=O)Nc2ccc3c(c2)OCO3)cc1Cl`, for which the activity change, negative = inhibition result was “inactive”.

In the case of `COc1ccccc1N1CCN(Cc2ccc(OC)c3ccccc23)CC1`, the activity change, negative = inhibition entry was “inactive”.

In the case of `O=C(O)C1=CCCN(CCON=C(c2ccccc2)c2ccccc2)C1`, the activity change, negative = inhibition entry is “inactive”.

As to `O=c1[nH]c(=O)c2nc3ccccc3nc2[nH]1`, the activity change, negative = inhibition entry is “inactive”.

With `C[C@@H]1O[C@@H](O[C@@H]2[C@@H](O)[C@H](OCCc3ccc(O)c(O)c3)O[C@H](CO[C@@H]3O[C@H](CO)[C@@H](O)[C@H](O)[C@H]3O)[C@H]2OC(=O)/C=C/c2ccc(O)c(O)c2)[C@H](O)[C@H](O)[C@H]1O`, the activity change, negative = inhibition entry was “inactive”.

For `CC1(C)S[C@@H]2[C@@H](NC(=O)[C@@H](N)c3ccccc3)C(=O)N2[C@H]1C(=O)O`, the activity change, negative = inhibition entry is “inactive”.

For the molecule `CCN1CCCC1CNC(=O)c1cc2c(=O)n(C)c3ccccc3c2n1C` (centres undefined), the Potency was 25.1 µM (active).

Turning to `O=C(Nc1c2c(nn1-c1ccc(F)cc1)CS(=O)C2)C12CC3CC(CC(C3)C1)C2` (centres undefined), the activity change, negative = inhibition result is “inactive”.

With `O=C(NCc1ccccn1)c1cc2ccccc2oc1=O`, the activity change, negative = inhibition entry was “inactive”.

For the molecule `CCOC(=O)c1sc(N(Cc2ccccc2)C(=O)CN2C(=O)CN(C)C2=O)nc1C`, the activity change, negative = inhibition entry was “inactive”.

Regarding `CC1CCN(c2oc(-c3ccccc3F)nc2C#N)CC1`, the activity change, negative = inhibition entry was “inactive”.

Take `COc1ccc(NC(=O)N2CC3(CCN(C(C)=O)CC3)C2)cc1`: the activity change, negative = inhibition result is “inactive”.

Take `FC(F)(F)c1ccccc1-c1nc(-n2ccnc2)c2ccccc2n1`: the activity change, negative = inhibition entry is “inactive”.

In the case of `CCOc1cc(-c2nc3cc(C)ccn3c2NCC2CCCO2)ccc1O` (centres undefined), the activity change, negative = inhibition result is “inactive”.

For `CCN1C(=O)/C(=C2\SC(N3CCCCC3)=NC2=O)c2ccccc21`, the activity change, negative = inhibition result is “inactive”.

In the case of `CCN(CC)CCNC(=O)Cn1cnc2sc(C)c(S(=O)(=O)N3CCOCC3)c2c1=O`, the activity change, negative = inhibition entry is “inactive”.

For the molecule `O=C1c2ccccc2C(=O)N1CCCSc1ccccc1`, the activity change, negative = inhibition was -7.1% [at 11.4 µM].

`O=C(NCc1cccnc1)c1cn(-c2ccccc2)nc1-c1cccs1`: the activity change, negative = inhibition result was “inactive”.

With `COC(=O)C1=C(C)N(C)C(C)=C(C(=O)OC)C1c1cccc(Br)c1`, the activity change, negative = inhibition result is “inactive”.

Take `Cc1nc2cnc(N3CCN(C)CC3)nc2n(C[C@H]2CCCO2)c1=O`: the activity change, negative = inhibition result is “inactive”.

Consider `CCN(CC)S(=O)(=O)c1ccc(NC(=O)CN(c2cccc(F)c2)S(C)(=O)=O)cc1`, for which the activity change, negative = inhibition result is “inactive”.

Regarding `O=C(Nc1cccc(F)c1)N1CC2(CCN(C(=O)c3cnccn3)CC2)C1`, the activity change, negative = inhibition result was “inactive”.

Take `Cc1cccn2c(=O)c3cc(C(=O)NCc4ccccn4)n(C)c3nc12`: the activity change, negative = inhibition result is “inactive”.

For the molecule `COc1ccccc1N1CCN(C(=O)Cn2nnc(-c3cccs3)n2)CC1`, the activity change, negative = inhibition result was “inactive”.

In the case of `COC(=O)[C@@]1(Cc2ccc(F)cc2)[C@H]2c3cc(C(=O)N4CCCC4)n(C[C@H](O)CO)c3C[C@H]2CN1C(=O)c1ccccc1`, the activity change, negative = inhibition entry was “inactive”.

Regarding `CCCn1c(C)nc2c(NCCCCN(CC)CC)nc(C)nc21`, the activity change, negative = inhibition result was “inactive”.

`COCCCNC(=O)c1ccc(CNS(=O)(=O)c2ccc(NC(C)=O)cc2)cc1`: the activity change, negative = inhibition entry is “inactive”.

Regarding `O=C(CSc1nnc(-c2ccncc2)n1C1CCCCC1)Nc1ccccc1`, the activity change, negative = inhibition entry is “inactive”.

On to `C/C=C1\C(=O)C[C@@H]2[C@@H]3CCC4=CC(=O)CC[C@@]4(C)[C@H]3CC[C@@]12C`, for which the activity change, negative = inhibition entry was “inactive”.

Regarding `O=C(O)CC(C(=O)O)C(CC(=O)O)C(=O)O` (centres undefined), the activity change, negative = inhibition result is “inactive”.

Turning to `CC1CCCC(C)N1CCCNC(=O)c1cc2c(=O)n(C)c3ccccc3c2n1C` (centres undefined), the activity change, negative = inhibition result was “inactive”.

In the case of `CC1=C2C(=O)OC(c3ccoc3)C2(C)CCC1` (centres undefined), the activity change, negative = inhibition entry was “inactive”.

With `CCOc1ccccc1C1C(C(=O)OC)=CN(C)C=C1C(=O)OC`, the activity change, negative = inhibition entry was “inactive”.

For `COC(=O)[C@H](C)[C@H]1C[C@]1(C)[C@H](NC(=O)OCc1ccccc1)c1ccccc1`, the activity change, negative = inhibition result is “inactive”.

Consider `OCCNCCCCOc1ccccc1F`, for which the activity change, negative = inhibition is -4.9% [at 11.4 µM].

For `CN(C)CCCn1c2ccccc2c2cnccc21`, the activity change, negative = inhibition is -9.9% [at 11.4 µM].

Regarding `COc1ccc2nc(N3CCCC(O)C3)c(C#N)cc2c1` (centres undefined), the activity change, negative = inhibition result was “inactive”.

For `N#Cc1c(NC(=O)CSc2nc3ccccc3c(=O)n2Cc2ccco2)sc2c1CCCC2`, the activity change, negative = inhibition entry was “inactive”.

`CCOC(=O)CC1C(=O)NCCN1C(=O)COc1ccc(Br)cc1C` (centres undefined): the activity change, negative = inhibition result is “inactive”.

In the case of `Cn1c(SCC(=O)Nc2cccc(NC(=O)c3cccs3)c2)nnc1-c1ccncc1`, the activity change, negative = inhibition result was “inactive”.

As for `CC(C)NC(=O)N1CCCC2(CCN(C(=O)c3cccn3C)CC2)C1`, the activity change, negative = inhibition entry is “inactive”.

Turning to `O=C1C(c2[nH]c3ccccc3c2O)=Nc2ccccc21`, the Potency was 3.98 µM (active).

For `COc1ccc(OCC(=O)N2CCN(C(=O)c3cccs3)CC2)cc1`, the activity change, negative = inhibition result is “inactive”.

Regarding `O=C1N(Cc2ccc3c(c2)OCO3)c2ccccc2C1(O)c1c[nH]c2ccccc12` (centres undefined), the activity change, negative = inhibition result is “inactive”.

In the case of `O=C(CSc1nc(-c2ccco2)cc(C(F)(F)F)n1)N1CCc2ccccc2C1`, the activity change, negative = inhibition result was “inactive”.

As for `CCNC(=S)NCC`, the activity change, negative = inhibition result is “inactive”.

Consider `Cc1cc(Nc2ccc(Br)cc2F)n2ncnc2n1`, for which the activity change, negative = inhibition entry was “inactive”.

`Oc1ccc(Cn2cc[nH]c2=S)cc1`: the activity change, negative = inhibition entry was “inactive”.

As to `O=C(c1cc(C(F)(F)F)cc(C(F)(F)F)c1)N1CCC2(CC1)CN(c1ccncc1)C2`, the activity change, negative = inhibition result was “inactive”.

As for `O=C1CC(c2ccccc2)C(=O)N1c1cccc(O)c1` (centres undefined), the activity change, negative = inhibition entry was “inactive”.

Regarding `COC(=O)[C@@]1(Cc2ccc(F)cc2)[C@@H]2[C@@H](CC(=O)[C@H]2CC(=O)C(=O)N2CCCC2)CN1C(=O)c1ccccc1`, the activity change, negative = inhibition result is “inactive”.

The record behind these values is PubChem BioAssay AID603 (National Center for Advancing Translational Sciences (NCATS), 2007).
